Source: PubChem BioAssay (NCI)
Compounds without any hit were thinned out: in the full panel of roughly 83,000, 20% have a hit.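 How to read the values: 0–100, growth inhibition (40 = 60% inhibited); 0, no net growth; -100 to 0, cell death (-40 = 40% of starting cells died; -100 = all dead).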 The source made the active and inactive calls. Rule for the calls: active = growth percent below 10; inactive = the rest.

Columns and labels:
Assay in all cases: NCI-60 one-dose screen, 48 h (100 = growth as untreated, 0 = no growth, -100 = all killed)
HCT-15 colon = settings: 10 µM unless noted
HT29 colon = settings: 10 µM unless noted
SNB-75 CNS = settings: 10 µM unless noted
SNB-19 CNS = settings: 10 µM unless noted
U251 CNS = settings: 10 µM unless noted
PC-3 prostate = settings: 10 µM unless noted
SK-MEL-5 melanoma = settings: 10 µM unless noted
UACC-62 melanoma = settings: 10 µM unless noted
LOX IMVI melanoma = settings: 10 µM
SK-MEL-28 melanoma = settings: 10 µM unless noted
SK-MEL-2 melanoma = settings: 10 µM unless noted
EKVX NSCLC = settings: 10 µM unless noted
SN12C renal = settings: 10 µM unless noted
UO-31 renal = settings: 10 µM unless noted
TK-10 renal = settings: 10 µM unless noted
CAKI-1 renal = settings: 10 µM unless noted
A498 renal = settings: 10 µM unless noted
CCRF-CEM leukemia = settings: 10 µM unless noted
MOLT-4 leukemia = settings: 10 µM unless noted
ACHN renal = settings: 10 µM unless noted

Measured: growth

O=C(c1ccc(Cl)cc1)N1CCCCC1
inactive: HCT-15 colon 98.5% | HT29 colon 101% | SNB-75 CNS 88.5% | SNB-19 CNS 93.7% | U251 CNS 94.7% | PC-3 prostate 97.8% | SK-MEL-5 melanoma 100% | UACC-62 melanoma 95% | LOX IMVI melanoma 97.6% | SK-MEL-28 melanoma 101% | SK-MEL-2 melanoma 102% | EKVX NSCLC 98.1% | SN12C renal 92.2% | UO-31 renal 93.3% | TK-10 renal 91% | CAKI-1 renal 97.4% | A498 renal 73.3% | CCRF-CEM leukemia 93.3% | MOLT-4 leukemia 98.9%

NC(CCl)=NCC12CC3CC(CC(C3)C1)C2
active: HCT-15 colon 9.53% | HT29 colon -13.6% | U251 CNS 6.8% | PC-3 prostate 7.42% | SK-MEL-5 melanoma 5.92% | LOX IMVI melanoma -33.6% | SK-MEL-2 melanoma -44.6% | EKVX NSCLC -7.97% | SN12C renal 9.41% | UO-31 renal -98.5% | TK-10 renal -2.27% | CCRF-CEM leukemia -15.8%
inactive: SNB-75 CNS 13.2% | SNB-19 CNS 22.2% | UACC-62 melanoma 32.7% | SK-MEL-28 melanoma 55.3% | ACHN renal 11.8% | A498 renal 33% | MOLT-4 leukemia 27.4%

Cc1[nH]c(=S)[nH]c(=O)c1C
inactive: HCT-15 colon 99.4% | HT29 colon 104% | SNB-75 CNS 93.4% | SNB-19 CNS 103% | U251 CNS 92.4% | PC-3 prostate 102% | SK-MEL-5 melanoma 100% | UACC-62 melanoma 105% | LOX IMVI melanoma 104% | SK-MEL-28 melanoma 110% | SK-MEL-2 melanoma 107% | EKVX NSCLC 109% | SN12C renal 106% | UO-31 renal 96.4% | TK-10 renal 107% | CAKI-1 renal 103% | A498 renal 110% | CCRF-CEM leukemia 96.9% | MOLT-4 leukemia 89.3%

COC(=O)c1ccc([N+](=O)[O-])c(C)c1
active: CCRF-CEM leukemia 4.56%
inactive: HCT-15 colon 94.9% | HT29 colon 121% | SNB-75 CNS 88.4% | SNB-19 CNS 119% | U251 CNS 101% | PC-3 prostate 93.4% | SK-MEL-5 melanoma 109% | UACC-62 melanoma 107% | LOX IMVI melanoma 107% | SK-MEL-28 melanoma 102% | SK-MEL-2 melanoma 116% | EKVX NSCLC 109% | SN12C renal 109% | UO-31 renal 79.9% | TK-10 renal 128% | ACHN renal 97.1% | A498 renal 79.5% | MOLT-4 leukemia 112%

Nc1nnc2cc(F)ccc2n1
inactive: HCT-15 colon 99.4% | HT29 colon 111% | SNB-75 CNS 75.1% | SNB-19 CNS 99.2% | U251 CNS 110% | PC-3 prostate 96.6% | SK-MEL-5 melanoma 114% | UACC-62 melanoma 105% | LOX IMVI melanoma 96.3% | SK-MEL-28 melanoma 108% | SK-MEL-2 melanoma 112% | EKVX NSCLC 96.9% | SN12C renal 89.1% | UO-31 renal 85% | TK-10 renal 126% | ACHN renal 99.4% | A498 renal 105% | MOLT-4 leukemia 102%

OC(CCN1CCCCC1)(c1ccccc1)c1ccccc1
inactive: HCT-15 colon 104% | HT29 colon 96.1% | SNB-75 CNS 85.8% | SNB-19 CNS 110% | U251 CNS 100% | PC-3 prostate 96% | SK-MEL-5 melanoma 97.4% | UACC-62 melanoma 106% | LOX IMVI melanoma 97.2% | SK-MEL-28 melanoma 112% | SK-MEL-2 melanoma 110% | EKVX NSCLC 98.9% | SN12C renal 108% | UO-31 renal 75.4% | TK-10 renal 113% | CAKI-1 renal 92.6% | A498 renal 100% | CCRF-CEM leukemia 103% | MOLT-4 leukemia 102%

S=CN1CCCCC1
inactive: HCT-15 colon 99.9% | HT29 colon 108% | SNB-75 CNS 93.2% | SNB-19 CNS 109% | U251 CNS 89.1% | PC-3 prostate 99.3% | SK-MEL-5 melanoma 104% | UACC-62 melanoma 106% | LOX IMVI melanoma 99% | SK-MEL-28 melanoma 103% | SK-MEL-2 melanoma 124% | EKVX NSCLC 96.7% | SN12C renal 103% | UO-31 renal 89.1% | TK-10 renal 110% | CAKI-1 renal 97.2% | A498 renal 105% | CCRF-CEM leukemia 110%

CC1CCC(C)(C)c2ccccc21 (configuration not stated)
inactive: HCT-15 colon 101% | HT29 colon 103% | SNB-75 CNS 82.9% | SNB-19 CNS 103% | U251 CNS 99.2% | PC-3 prostate 93.5% | SK-MEL-5 melanoma 95.8% | UACC-62 melanoma 103% | LOX IMVI melanoma 98.6% | SK-MEL-28 melanoma 97.3% | SK-MEL-2 melanoma 106% | EKVX NSCLC 96.3% | SN12C renal 99.5% | UO-31 renal 91.5% | TK-10 renal 104% | ACHN renal 98.4% | MOLT-4 leukemia 116%

CCC1CCC(C)NC1 (configuration not stated)
inactive: HCT-15 colon 91.5% | HT29 colon 104% | SNB-75 CNS 88.6% | SNB-19 CNS 100% | U251 CNS 95.7% | PC-3 prostate 94.2% | SK-MEL-5 melanoma 98.9% | UACC-62 melanoma 99.3% | LOX IMVI melanoma 95.9% | SK-MEL-28 melanoma 102% | SK-MEL-2 melanoma 115% | EKVX NSCLC 92.5% | SN12C renal 106% | UO-31 renal 93.5% | TK-10 renal 97.3% | ACHN renal 102% | A498 renal 65.6% | MOLT-4 leukemia 105%

O=C(O)CCCCCNC(=O)OCc1ccccc1
active: CCRF-CEM leukemia 0.55%
inactive: HCT-15 colon 103% | HT29 colon 108% | SNB-75 CNS 74% | SNB-19 CNS 105% | U251 CNS 94.9% | PC-3 prostate 95.3% | SK-MEL-5 melanoma 111% | UACC-62 melanoma 101% | LOX IMVI melanoma 104% | SK-MEL-28 melanoma 106% | SK-MEL-2 melanoma 119% | EKVX NSCLC 98.1% | SN12C renal 97% | UO-31 renal 72.9% | TK-10 renal 109% | ACHN renal 101% | A498 renal 103% | MOLT-4 leukemia 110%

Nc1ccc2ccccc2c1-c1c(N)ccc2ccccc12
inactive: HCT-15 colon 30.7% | SNB-75 CNS 42.7% | SNB-19 CNS 44.1% | U251 CNS 21.5% | PC-3 prostate 31.2% | SK-MEL-5 melanoma 25.5% | UACC-62 melanoma 24.9% | LOX IMVI melanoma 36.8% | SK-MEL-28 melanoma 56.4% | SK-MEL-2 melanoma 15.5% | EKVX NSCLC 36.5% | SN12C renal 37% | UO-31 renal 40.8% | TK-10 renal 34.9% | ACHN renal 38.8% | A498 renal 14.6% | CCRF-CEM leukemia 12.9% | MOLT-4 leukemia 17.4%
active: HT29 colon 7.41%

COc1ccc(Nc2cc(Cl)ccc2C(=O)O)cn1
inactive: HCT-15 colon 106% | HT29 colon 106% | SNB-75 CNS 99.4% | SNB-19 CNS 96.5% | U251 CNS 105% | PC-3 prostate 99% | SK-MEL-5 melanoma 114% | UACC-62 melanoma 96.3% | LOX IMVI melanoma 98.1% | SK-MEL-28 melanoma 98.8% | SK-MEL-2 melanoma 115% | EKVX NSCLC 130% | SN12C renal 93.2% | UO-31 renal 88.9% | TK-10 renal 156% | ACHN renal 108% | A498 renal 90.9% | CCRF-CEM leukemia 96.3% | MOLT-4 leukemia 93.5%

CN(C)c1ccc2c(N(C)C)cc(N(C)C)nc2c1
inactive: HCT-15 colon 92% | HT29 colon 34.4% | SNB-75 CNS 92.5% | SNB-19 CNS 84.5% | U251 CNS 90.8% | PC-3 prostate 72.6% | SK-MEL-5 melanoma 100% | UACC-62 melanoma 81.9% | LOX IMVI melanoma 87.7% | SK-MEL-28 melanoma 84.4% | SK-MEL-2 melanoma 143% | EKVX NSCLC 75.8% | SN12C renal 83.1% | UO-31 renal 50.3% | TK-10 renal 104% | ACHN renal 76.5% | A498 renal 78.9% | MOLT-4 leukemia 80.3%

O=[N+]([O-])c1c(O)c(CNCCCO)cc(CNCCCO)c1O
inactive: HCT-15 colon 106% | HT29 colon 107% | SNB-75 CNS 91.2% | SNB-19 CNS 105% | U251 CNS 99.6% | PC-3 prostate 88.7% | SK-MEL-5 melanoma 119% | UACC-62 melanoma 97.7% | LOX IMVI melanoma 93.9% | SK-MEL-28 melanoma 121% | SK-MEL-2 melanoma 87.9% | EKVX NSCLC 96.1% | SN12C renal 104% | UO-31 renal 63.7% | TK-10 renal 111% | CAKI-1 renal 100% | A498 renal 130% | CCRF-CEM leukemia 119% | MOLT-4 leukemia 73.2%

CC(=O)[C@@]1(O)CC[C@H]2[C@@H]3CC[C@@H]4CC(=O)CC[C@]4(C)[C@H]3[C@@H](O)C[C@@]21C
inactive: HCT-15 colon 103% | HT29 colon 100% | SNB-75 CNS 92.7% | SNB-19 CNS 103% | U251 CNS 94.8% | PC-3 prostate 86.1% | SK-MEL-5 melanoma 99.4% | UACC-62 melanoma 94.7% | LOX IMVI melanoma 96.7% | SK-MEL-28 melanoma 99.4% | SK-MEL-2 melanoma 99.7% | EKVX NSCLC 88.9% | SN12C renal 95.4% | UO-31 renal 91.7% | TK-10 renal 97.2% | ACHN renal 101% | A498 renal 88.6% | CCRF-CEM leukemia 94.1% | MOLT-4 leukemia 94.5%

CCOC(=O)c1ccc(NC(C)=O)o1
inactive: HCT-15 colon 106% | HT29 colon 102% | SNB-75 CNS 94.3% | SNB-19 CNS 97.1% | U251 CNS 94.1% | PC-3 prostate 95.8% | SK-MEL-5 melanoma 97.9% | UACC-62 melanoma 90.4% | LOX IMVI melanoma 95.4% | SK-MEL-28 melanoma 118% | SK-MEL-2 melanoma 99.6% | EKVX NSCLC 111% | SN12C renal 95.1% | UO-31 renal 87.4% | TK-10 renal 100% | CAKI-1 renal 103% | A498 renal 63% | CCRF-CEM leukemia 98.8% | MOLT-4 leukemia 79.1%

Cn1c(=O)c2[nH]c(CC(=O)O)nc2n(C)c1=O
inactive: HCT-15 colon 107% | HT29 colon 101% | SNB-75 CNS 98.1% | SNB-19 CNS 100% | U251 CNS 103% | PC-3 prostate 96.8% | SK-MEL-5 melanoma 106% | UACC-62 melanoma 108% | LOX IMVI melanoma 101% | SK-MEL-28 melanoma 101% | SK-MEL-2 melanoma 105% | EKVX NSCLC 101% | SN12C renal 104% | UO-31 renal 93.5% | TK-10 renal 102% | CAKI-1 renal 102% | A498 renal 98.4% | CCRF-CEM leukemia 106% | MOLT-4 leukemia 103%
